Hits are enriched below; roughly 2.7% of the tested compounds scored in any of these assays.
CHT block: inhibitors of human choline transporter CHT. CHT-expressing cells, membrane potential dye, choline response; active compounds read low. B-score at 10 µM. 0.86% of 310,000 active;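 active = B-score over 3 SD under the library average, and starting fluorescence ratio not unusually high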;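 also: choline stimulus applied at its EC90 after an EC20 pre-addition; B-score computed on integrated fluorescence ratio after choline addition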
Target sequence (Q9GZV3 whole entry, looked up): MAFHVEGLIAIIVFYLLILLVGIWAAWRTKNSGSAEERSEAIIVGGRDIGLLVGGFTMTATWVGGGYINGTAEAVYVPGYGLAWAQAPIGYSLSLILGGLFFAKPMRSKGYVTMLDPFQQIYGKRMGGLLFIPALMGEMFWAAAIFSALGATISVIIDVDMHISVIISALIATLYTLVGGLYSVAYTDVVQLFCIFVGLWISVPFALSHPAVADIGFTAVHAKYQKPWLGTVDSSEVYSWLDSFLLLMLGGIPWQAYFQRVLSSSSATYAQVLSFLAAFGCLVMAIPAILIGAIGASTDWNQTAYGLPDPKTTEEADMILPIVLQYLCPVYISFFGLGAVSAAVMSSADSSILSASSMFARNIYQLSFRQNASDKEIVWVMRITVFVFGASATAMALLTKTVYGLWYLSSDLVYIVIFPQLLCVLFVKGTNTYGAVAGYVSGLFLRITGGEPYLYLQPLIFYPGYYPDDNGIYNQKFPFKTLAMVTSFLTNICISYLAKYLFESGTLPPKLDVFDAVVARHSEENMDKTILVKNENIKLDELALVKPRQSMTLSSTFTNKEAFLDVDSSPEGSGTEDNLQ
IDE inh: inhibitors of human insulin-degrading enzyme in cells | HEK cells, FAbetaB cleavage, fluorescence polarization | inhibition, % at 5.59 µM | 0.41% of 320,000 active | AID 434962;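 active = percent inhibition above the average of all tested compounds plus 3 SD, set per screening campaign, cut at about 16% in these data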;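 also: IDE supplied by intact live HEK cells; FP after avidin binding of uncleaved biotin substrate so inhibition keeps polarization high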
ANO1 block: blocks the mouse calcium-activated chloride channel TMEM16A | HEK293 TMEM16A/YFP iodide influx fluorescence, ionomycin | 1.2% of 310,000 active | Q8BHY3 | normalized B-score (activity score, 25-100; higher = stronger inhibition) at 10 µM;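 active = ratio plate-corrected score three or more library SD toward inhibition, starting fluorescence score within five deviations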;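 also: score derived from kinetic fluorescence span divided by baseline fluorescence per well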
TMEM16A act: activates or potentiates the mouse TMEM16A chloride channel | Q8BHY3 | HEK293 TMEM16A/YFP-H148Q/I152L, iodide quench fluorescence; active compounds read low | B-score at 10 µM | 0.3% of 340,000 active | AID 623877;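 active = fluorescence-ratio B-score plate-corrected deviation score at least 3 library SD below zero, with starting fluorescence score within 5 deviations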;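 also: channel opened by trigger with iodide after compound preincubation; score built on the fluorescence ratio of max minus min over baseline; more negative score means more quench and so TMEM16A activation or potentiation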
CHT PAM: human CHT allosteric activation | 0.49% of 310,000 active | B-score at 10 µM | Q9GZV3 | AID 488977 | CHT-expressing cells, membrane potential dye, choline EC20; active compounds read high; LV-AA mutant CHT in HEK293 cells;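 active = initial fluorescence not abnormally high and integrated response B-score, plate-corrected, over 3 SD above library mean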
IDE act: activators of human insulin-degrading enzyme in cells; 0.073% of 340,000 active; activation, % at 5.96 µM; AID 493087; HEK cells, FAbeta-B cleavage, fluorescence polarization; 0% vehicle, 100% cell-free pure enzyme wells;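 active = activation above the mean of all tested compounds plus 3 SD, set per screening campaign, cut at about 17% in these data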
Large screens that a line does not name were inactive.

COc1ccc(S(=O)(=O)N2CCCCCC2)cc1C(=O)N(C)Cc1ccc(Cl)cc1Cl	TMEM16A act -22
Brc1ccccc1OCCCCn1cnc2ccccc21	ANO1 block 100
CSc1cccc(NC(=O)/C=C/c2cccc(Cl)c2)c1	ANO1 block 100
CC(C)[C@@H](C(=O)NCc1ccco1)N1C(=O)N2CCc3c([nH]c4ccccc34)[C@@]2(C)C1=O	none
CCn1c(=O)c2c(nc3n2CCCN3CCc2ccc(OC)c(OC)c2)n(C)c1=O	none (no result: IDE inh)
COc1ccc(N2CCN(C(=O)c3ccc(-c4nc5ccccc5s4)o3)CC2)cc1	TMEM16A act -28.3 (no result: CHT block, ANO1 block, CHT PAM)
C=CCNc1nnc(SCC(=O)N2CCC(C(N)=O)CC2)s1	none
O=C(Cc1cccs1)Nn1c(Cc2cccs2)nc2ccccc2c1=O	CHT block -6.7
O=C1CCCC/C=C\C[C@H](CC(=O)N(CCO)Cc2ccccc2)C(=O)NCCO1	none (no result: CHT block, ANO1 block, CHT PAM)
CCC1(C(=O)OC)NC(c2ccco2)C2C(=O)N(c3ccc(F)cc3)C(=O)C21 (configuration not stated)	none
Oc1c(Br)cc(Br)cc1CNc1ccc(F)cc1	none
O=C(Nc1ccccc1C(=O)Nc1nnc(C(F)(F)F)s1)c1ccccc1	ANO1 block 100, TMEM16A act -6.2
CCCCCCCCN1[C@@H](CC(=O)OCC)c2cc(F)ccc2S1(=O)=O	ANO1 block 25
O=C1CSC(=S)N1/N=C/c1cc(Br)c(O)c(Br)c1	IDE inh 133
O=C(Nn1c(Cc2cccs2)nc2ccccc2c1=O)c1ccc(F)c(F)c1	none
C/C(=C\c1cc2ccccc2o1)C1Nc2cccc3cccc(c23)N1	TMEM16A act -18 (no result: CHT block, ANO1 block, CHT PAM)
COc1ccc2c(c1OC)C(=O)N(c1cccc(C)c1)C2=O	TMEM16A act -4.9
CC(OC(=O)Cn1cnc2c1c(=O)n(C)c(=O)n2C)C(=O)NC1CCCCC1C (configuration not stated)	none
CN(CC(=O)Nc1ccc(Cl)c(C(F)(F)F)c1)C(=O)c1cc(-c2ccncc2)nc2ccccc12	none
O/N=C/Cc1[nH]c2ccccc2c1-c1ccccc1	none
Cc1ccc(SCCNC(=O)/C=C/c2ccc(Cl)cc2)cc1	none
NC(=S)NN=C1CCSCC1	none (no result: CHT block, IDE inh, ANO1 block, CHT PAM)
Cc1cc(OCCn2nc(C(=O)O)c3ccccc3c2=O)ccc1C(C)C	none (no result: CHT block, IDE inh, ANO1 block, CHT PAM)
COc1ccc(/C=C(\NC(=O)c2ccc(Cl)cc2)C(=O)NCC2CCCO2)cc1OC (configuration not stated)	none
Cc1ccc(NC(=O)CSc2nc3ccccc3c(=O)n2CCCN2CCCCC2)cc1Cl	none
CCN(C(=O)c1cc(S(=O)(=O)N2CCOCC2)cn1C)c1cccc(C)c1	ANO1 block 100
CCc1ccc2c(c1)C(=O)C[C@]1(CCC[C@H](C)C1)O2	none
CCCCN(C(=O)C(C)(C)Oc1ccc(Cl)cc1)c1c(N)n(CCC)c(=O)[nH]c1=O	none (no result: CHT block, ANO1 block, CHT PAM)
Cc1ccc(C2=NC(C(F)(F)F)(C(F)(F)F)c3c(n(-c4ccc(F)cc4)c(=O)[nH]c3=O)N2)cc1	none
Nc1ccc(-c2c3ccc(=O)cc-3oc3cc(O)ccc23)cc1C(=O)O	IDE inh 17, IDE act 47
C[C@H]1CN([C@@H](C)CO)C(=O)c2cccc(NS(=O)(=O)c3ccc(F)cc3)c2O[C@H]1CN(C)S(=O)(=O)c1cn(C)cn1	none (no result: CHT block, ANO1 block, CHT PAM)
O=c1ccc2c(-c3ccccc3)c3ccc(O)cc3oc-2c1	IDE act 51
CC(OC(=O)Cc1ccccc1F)C(=O)Nc1ccc(Cl)cn1 (configuration not stated)	none (no result: CHT block, IDE inh, ANO1 block, CHT PAM)
CCCCC1=CC2=CC(=O)C(C)(OC(=O)CC)C(=O)C2=CN1C(CO)CO (configuration not stated)	TMEM16A act -5.8
Cc1nn2c3ccccc3n(Cc3ccccc3)c2nc1=O	TMEM16A act -20
CSc1nsc(SCC(=O)Nc2ccc(F)cc2F)n1	none
c1cn2cc(CN3CCOCC3)nc2s1	ANO1 block 25
Cc1c(/C=N/NC(=O)C(NC(=O)c2ccc3c(c2)OCO3)C(C)C)c2ccccc2n1C (configuration not stated)	TMEM16A act -5.7
CCn1c(=O)c2c(n3cnnc13)-c1ccccc1CC21CCCCC1	TMEM16A act -9.6
O=C1c2cccc(OCc3ccc(F)cc3)c2CCN1Cc1ccc(F)cc1	ANO1 block 25
O=S(=O)(c1ccc2nc(Nc3ccccc3)ccc2c1)N1CCCCC1	none
CC(C)N=c1scc(-c2ccco2)n1/N=C/c1ccc(O)c(O)c1	ANO1 block 100
COc1ccc(NC(=O)c2ccc(OC)c(S(=O)(=O)N3CCCCC3C)c2)cn1 (configuration not stated)	none (no result: CHT block, ANO1 block, CHT PAM)
c1ccc(-c2cc3ccccc3[nH]2)cc1	none
CC(C)(C)n1nnnc1C(c1cccnc1)N(Cc1ccccc1)Cc1ccco1 (configuration not stated)	none
O=C(c1cc(COc2cccc(C(F)(F)F)c2)on1)N1C[C@H]2CC[C@H]1C2	none
Cc1c(CN2CCC(CO)(CCOc3ccccc3)CC2)[nH]c2c(Cl)cccc12	IDE act 28.1
NS(=O)(=O)c1ccc(CCNC(=O)COC(=O)C2CCC2)cc1	TMEM16A act -4.6

Screening data: PubChem BioAssay, several laboratories
